Experimental data published in PubChem BioAssay AID2315 (National Center for Advancing Translational Sciences (NCATS), 2010).
In all, about 290,000 compounds went through this assay and about 27,000 (9.3%) were called active. Rule as the data show it: active = inhibition mostly above about 28% (no sharp cut-off); inactive = mostly below about 43%. The sample as a whole holds a higher share of actives than the screen did. Where a SMILES comes first, the peptide text is derived from it.

Test: A qHTS for Small Molecule Inhibitors of Shiga Toxin; also: 0% is about no effect
Conditions: Vero cells, Shiga toxin protein synthesis inhibition reporter; at 38.7 µM, active compounds read high
In the case of O=C(CSc1nc2ccccc2o1)N1c2ccccc2Sc2ccc(Cl)cc21, the inhibition is reported as -8.96% (inactive). For COc1cccc(C(=O)c2sc3nc(-c4ccccc4)cc(C(F)(F)F)c3c2N)c1, the inhibition was -1.9% (inactive). In the case of CC(=O)Nc1cccc(-c2cnc3ccccc3n2)c1, the inhibition is reported as 116% (inactive). With COC(=O)[C@@H]1CCCN1C(=O)c1cc(COc2cccc3cccnc23)on1 the inhibition was 18.1% (inactive). With CC(C)Cc1nnc(NC(=O)CCc2ccccc2)s1 the inhibition was 7.6% (inactive). With CCn1ccnc1CNC(=O)CC1C(=O)NCCN1Cc1ccc(F)cc1Cl (stereo not given) the inhibition was -5.69% (inactive). For O=C(Nc1ccc2c(c1)OCCO2)c1ccoc1, the inhibition was 65.2% (active). In the case of Cc1cccc(/C=N/NC(=O)CNc2cccc3ccccc23)n1, the inhibition is reported as 70.6% (active). For O=C(NCC(=O)N(Cc1cccs1)C(C(=O)NC1CCCCC1)c1ccco1)c1cccs1 (stereo not given), the inhibition was 4.26% (inactive). With O=C(NNC(=S)Nc1ccc(Br)cc1Cl)c1ccco1 the inhibition was 59.2% (active). In the case of CN(C)c1ccc(/C=C2\NC(=S)N(Cc3ccccc3)C2=O)cc1, the inhibition is reported as 3.47% (inactive). With C[C@H](NC(=O)[C@@H]1Cc2ccccc2CN1C(=O)OC(C)(C)C)C(=O)NC1CCCC1 the inhibition was -6.03% (inactive). In the case of COc1ccc(OCC(=O)NNC(=O)c2cccc(C)c2)cc1, the inhibition is reported as -7.72% (inactive). With COC(=O)[C@H](Cc1ccccc1)NC(=O)[C@@H]1C[C@H]1[C@@H](NC(=O)OCc1ccccc1)c1ccccc1 the inhibition was -13% (inactive). With Cc1cccc(N(C(=O)Cc2cccs2)C(C(=O)NCc2ccco2)c2ccncc2)c1 (stereo not given) the inhibition was 2.84% (inactive). For CCc1ccccc1NC(=O)CCOc1ccccc1, the inhibition was -7.03% (inactive). For O=C1OC(/C=C/c2ccccc2)=NC/1=C/c1ccco1, the inhibition was -7.2% (inactive). In the case of CN(C)S(=O)(=O)c1cccc(C(=O)OCC(=O)N2CCCC2=O)c1, the inhibition is reported as -2.45% (inactive). With COc1ccc(CNC(=O)C2CCN(C(=O)c3ccco3)CC2)cc1 the inhibition was -12.4% (inactive). With O=C(COC(=O)CNC(=O)c1ccco1)Nc1ccc(F)cc1 the inhibition was -5.84% (inactive). With CCCC(=O)N1CCN(c2nnc(-c3ccc(C)cc3)c3ccccc23)CC1 the inhibition was -11.9% (inactive). In the case of c1ccc(CN2CCC(N=C3NN=C(c4ccc5c(c4)OCCO5)CS3)CC2)cc1, the inhibition is reported as 116% (active). For Cc1ccc(S(=O)(=O)c2nc(-c3cccs3)oc2NCc2cccnc2)cc1, the inhibition was -2.32% (inactive). For CCOc1ccc(C(C)=O)cc1COC(=O)c1cnc(Cl)c(Cl)c1, the inhibition was 14.4% (inactive). With COc1ccc(CCNC(=O)CSc2nnc(CNC(=O)c3cccs3)o2)cc1OC the inhibition was -18.8% (inactive). In the case of COC(=O)c1cc(S(=O)(=O)NCC2CCN(Cc3ccc(Cl)cc3)CC2)cn1C, the inhibition is reported as -0.168% (inactive). In the case of O=C(Nc1cccnc1)c1cccc(S(=O)(=O)N2CCCC2)c1, the inhibition is reported as 23.2% (inactive). With Oc1c(Cl)cc(Cl)cc1/C=N/c1ncn[nH]1 the inhibition was -2.31% (inactive). In the case of CC(=O)Nc1ccc(C(=O)CSc2nc3ccc(C)cc3[nH]2)cc1, the inhibition is reported as 23.5% (inactive). With COCc1c(C(=O)N/N=C(\C)c2ccncc2)nnn1-c1nonc1N the inhibition was -3.05% (inactive). For CCOc1ccc2c(c1)c(=O)c(S(=O)(=O)c1ccc(C)cc1)cn2CC, the inhibition was -4.36% (inactive). In the case of COc1cc(C(=O)N/C(=C\c2cn(C)c3ccccc23)C(=O)N2CCOCC2)cc(OC)c1OC, the inhibition is reported as -2.55% (inactive). For Cc1ccc2c(c1)N(CC(=O)N1CCC(O)CC1)C(=O)CO2, the inhibition was 1.8% (inactive). For O=C(/C=C/c1cnc2ccccc2n1)NC1CCCCCC1, the inhibition was 112% (active). In the case of O=C(Nc1ccncc1)c1ccc([N+](=O)[O-])cc1Cl, the inhibition is reported as -1.95% (inactive). With Cc1cc(-c2nnc(CCC(=O)NC(c3ccccc3)c3ccccc3)o2)no1 the inhibition was 35.4% (active). In the case of O=C(/C=C/c1ccccc1)c1ccoc1, the inhibition is reported as 26% (inactive). With O=C1COc2ccc(S(=O)(=O)NCCc3ccc(Cl)cc3)cc2N1 the inhibition was 2.79% (inactive). In the case of CCCN1CCC(=O)N(C(CSc2ccc(C)cc2)Cc2ccccc2)CC1 (stereo not given), the inhibition is reported as -8.43% (inactive). In the case of COc1ccc(/C=C2\SC(=N)N(c3ccc(F)cc3)C2=O)cc1, the inhibition is reported as -5.41% (inactive). With CS(=O)(=O)N1CCN=C1SCc1ccc(F)cc1 the inhibition was 9.38% (inactive). With COc1ccc(/C=N/Nc2nc3ccccc3o2)cc1OC the inhibition was 101% (active). In the case of O=c1c(-c2ccccc2)coc2cc(O)ccc12, the inhibition is reported as 93% (active). For COc1cccc(-n2c(=S)sc3c(=O)n(-c4ccccc4C)c(SCC(=O)O)nc32)c1, the inhibition was 20.4% (inactive). For CC1(C)NC(=O)N(CC(=O)Nc2cc(C(F)(F)F)cc(C(F)(F)F)c2)C1=O, the inhibition was 10.9% (inactive). With O=C(Nc1ccc(NC(=O)c2cccs2)cc1)c1ccc2ccccc2c1 the inhibition was 24.5% (inactive). For Cc1ccc(S(=O)(=O)CC(=O)Nc2nnc(C)s2)cc1, the inhibition was -7.78% (inactive). In the case of Cc1cc(C)c2nc3nc(C)cc(C)c3c(N)c2c1, the inhibition is reported as 32.6% (active). With O=C(Cc1ccccc1Cl)N1CCOCC1 the inhibition was -11.4% (inactive). With CCOc1ccc(N(CC(=O)NCCc2ccc(F)cc2)S(=O)(=O)c2ccccc2)cc1 the inhibition was 10.2% (inactive). For CN(C)S(=O)(=O)c1ccc(C(=O)NCCN=C2NS(=O)(=O)c3ccccc32)cc1, the inhibition was -13.8% (inactive). For CC(=O)O[C@H]1c2ccccc2-c2ccccc2[C@@H]1OC(C)=O, the inhibition was -4.45% (inactive). In the case of CC(=O)c1cnc(-c2ccccc2)s1, the inhibition is reported as 59% (active). For CCCCCN(C(=O)CCC(=O)OCC(=O)NCc1ccc(OC)cc1)c1c(N)n(CCCC)c(=O)[nH]c1=O, the inhibition was -10.9% (inactive). For O=C(N[C@@H](Cc1ccccc1)C(=O)OCc1ccccc1)c1nc[nH]c1C(=O)N[C@@H](Cc1ccccc1)C(=O)OCc1ccccc1, the inhibition was -7.22% (inactive). For COc1ccc(N(CC(=O)Nc2cccc3ccccc23)S(C)(=O)=O)c(OC)c1, the inhibition was -3.17% (inactive). For COc1ccc(NC(=O)N2CCCC2C(=O)NCc2ccccc2Cl)cc1 (stereo not given), the inhibition was -3.06% (inactive). For Cc1ccc(-c2noc(-c3ccccc3C(=O)NCC3CCCO3)n2)cc1 (stereo not given), the inhibition was 48.4% (active). In the case of Cc1cccc(-n2nc3c(c2NC(=O)c2cc4ccccc4o2)CS(=O)(=O)C3)c1, the inhibition is reported as -6.86% (inactive). For COc1ccc(-c2csc(Nc3ccccn3)n2)cc1, the inhibition was 48% (active). In the case of COc1ccc(N2C(=O)c3ccccc3NC2c2ccc(OC)c(CN3CCOCC3)c2)cc1 (stereo not given), the inhibition is reported as 64% (active). In the case of Cc1ccccc1N1CC(C(=O)Nc2nnc(SCCC3OCCO3)s2)CC1=O (stereo not given), the inhibition is reported as -4.6% (inactive). With Cc1cc(NC(=O)CCC(=O)N(CC(=O)NC2CCCC2)c2ccc(F)cc2)no1 the inhibition was 29.9% (inactive). With CC1(C)C2CC=C(/C=N/NC(=O)c3ccc(Cl)cc3)C1C2 (stereo not given) the inhibition was 30.5% (inactive). In the case of COc1ccc(NS(=O)(=O)c2ccc(NC(=S)NC(=O)CC(C)C)cc2)cc1, the inhibition is reported as -7.41% (inactive). In the case of CC(CO)NCC12CC3CC(CC(C3)C1)C2 (stereo not given), the inhibition is reported as 2.32% (inactive). In the case of Cn1cc(C(=O)c2ccc(Cl)cc2Cl)cc1C(=O)NN, the inhibition is reported as -5.33% (inactive). For O=C(COc1ccc2c(c1)CCC2)N1CCN(c2ccc(F)cc2)CC1, the inhibition was -11.3% (inactive). With CN(Cc1ccco1)S(=O)(=O)c1nnc(NC(=O)c2ccccc2)s1 the inhibition was 38.9% (inactive). In the case of N#Cc1ccccc1NC(=O)c1ccc2c(c1)OCO2, the inhibition is reported as 22.7% (inactive). With COc1cc(C2CC(=O)c3cnc(NC(C)=O)nc3C2)cc(OC)c1OC (stereo not given) the inhibition was 21.5% (inactive). With Cc1ccc(-c2nc(COC(=O)c3c(C)noc3C)cs2)cc1 the inhibition was 104% (active). For Cc1cccc(N2C(=O)CC(SC(N)=Nc3ccccc3)C2=O)c1 (stereo not given), the inhibition was -8.18% (inactive). For Cc1ccc2sc(N(CCN(C)C)C(=O)/C=C/c3cccs3)nc2c1C, the inhibition was -3.15% (inactive). For CC1CN/C(=C\C(=O)c2ccc(Br)cc2)C(=O)N1 (stereo not given), the inhibition was 67.3% (active). With COc1ccc(C(=S)Nc2ccccc2)cc1 the inhibition was 62.5% (active). For COc1cccc(OCC(=O)Nc2ccccc2C(N)=O)c1, the inhibition was 75.1% (active). With COc1ccc(-c2csc(NC(=O)c3ccc(N4C(=O)CCC4=O)cc3)n2)cc1OC the inhibition was -16.4% (inactive). With c1cncc(-c2nnc3n2C2(CCCCC2)Cc2ccccc2-3)c1 the inhibition was -14.6% (inactive). With C=CCc1cccc(/C=N/NC(=O)COc2ccc(-n3cnnn3)cc2)c1O the inhibition was 19.1% (inactive). In the case of COc1cc(OC)c(C(=O)NCc2ccc3c(c2)OCO3)cc1OC, the inhibition is reported as -10.8% (inactive). In the case of CCOc1ccc(NCCC(=O)c2ccc3c(c2)OCO3)cc1, the inhibition is reported as 21.5% (inactive). With CNC(=O)c1sc(Nc2ccc(OCc3ccccc3)cc2)nc1C the inhibition was 43.2% (inactive). For O=C(Cc1ccccc1Cl)N1CCN(c2ccccn2)CC1, the inhibition was 7.93% (inactive). In the case of c1ccc(-c2csc(N3CCc4ccccc4C3)n2)cc1, the inhibition is reported as 57.4% (inactive). In the case of Cn1c(=O)n(C)c2cc(C(=O)Nc3ccc(Br)cc3)ccc21, the inhibition is reported as -10.4% (inactive). In the case of O=C(Cc1ccc(Br)cc1)NCCN1CCOCC1, the inhibition is reported as -10.9% (inactive). In the case of CC1CCC(NC(=O)C2c3ccccc3C(=O)N2Cc2ccc3c(c2)OCO3)CC1 (stereo not given), the inhibition is reported as 15.2% (inactive). In the case of COc1cc(CC(=O)NCc2cccs2)cc(OC)c1OC, the inhibition is reported as -11.7% (inactive). With O=C(CCCCCn1c(=S)[nH]c2ccsc2c1=O)NC1CCCCC1 the inhibition was -10.2% (inactive). With CC[C@H](C)[C@H](NC(=O)[C@H](Cc1cnc[nH]1)NC(=O)[C@@H](N)CCC(=O)O)C(=O)N1CCC[C@H]1C(=O)N[C@@H](C)C(=O)O (H-EHIPA-OH) the inhibition was -0.529% (inactive). In the case of O=C(OCC(=O)N1CCN(C(=O)c2ccco2)CC1)c1cccc(O)c1, the inhibition is reported as 18.4% (inactive). In the case of COC(=O)c1ccc(NC(=O)CSc2nnc(CNc3ccc(OC)cc3)n2C)cc1, the inhibition is reported as 24.4% (inactive). In the case of C/C(=N\N1CCN(Cc2ccc(C)cc2)CC1)c1ccco1, the inhibition is reported as 31.8% (active). For COc1cccc(C(=O)CC(=O)C(=O)Nc2ccc([N+](=O)[O-])cc2C)c1, the inhibition was 4.12% (inactive).
